Measurements published in PubChem BioAssay (NCI).
This is part of a sample that, as a whole, favours compounds with a hit. Of some 83,000 tested, about 20% had one in any assay.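 Method: cells in 96-well plates; compound added at one concentration; 48 h incubation; percent growth measured; values under 10 scored active.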 The source made the active and inactive calls.

tested on: M14 melanoma; test: NCI-60 one-dose screen, 48 h (100 = growth as untreated, 0 = no growth, -100 = all killed); settings: 10 µM unless noted
Experimental: Growth inhibition of the M14 human tumor cell line is measured as a screen for anti-cancer activity. Cells are grown in 96 well plates and exposed to the test compound for 48 hours. Compounds are tested at a single concentration, which is 10^-5 M for most compounds. The reported endpoint is percent growth (GI% or GIPRCNT), where numbers from 0 - 100% represent growth inhibition, and numbers from -100% - 0 represent cell death. For example, a value of 40 represents 60% growth inhibition. A value of 0 means no net growth occurred over the course of the experiment. A value of -40 indicates 40% of cells at the beginning of the experiment died by the end of the experiment. A value of -100 means all cells are dead at the end of the experiment.
NCI-60 Human Tumor Cell Lines Screen was performed using the standard one-dose NCI protocol, which is described in more detail at https://dtp.cancer.gov/discovery_development/nci-60/default.htm.
Compounds with GIPRCNT values below 10 were considered active. Activity score was based on GIPRCNT using the following formula: […]
Score is 0 for GIPRCNT values of 100 or above, 50 for GIPRCNT values of 0, and 100 for GIPRCNT values of -100.

SMILES	growth
COc1ccc2c(OCc3nnc4ccc(-c5ccccc5)nn34)ccnc2c1	104% [2.5 µM] (inactive)
CCc1nc2cc(/C=C/C(=O)NO)ccc2c(=O)n1CCc1ccc(F)cc1	6.79% (active)
Cc1oc2c(C(=O)N/N=C\c3ccc(O)cc3O)c[nH]c2c1C	-13.8% (active)
COC(=O)[C@]12CC[C@@H](C)[C@H](C)[C@@H]1C1=CC[C@@H]3[C@@]4(C)C(C=O)=C[C@@](C)(COS(C)(=O)=O)C4=CC[C@@]3(C)[C@]1(C)CC2	-55.8% (active)
Cc1nc(Nc2n[nH]c3c2CN(C(=O)N[C@H](CN(C)C)c2ccccc2)C3(C)C)c2sccc2n1	-54.8% (active)
Cc1ccc(-c2cc3c(SCC(=O)Nc4cc(C(F)(F)F)ccc4Cl)nccn3n2)cc1	50.6% (inactive)
O=C(NC[C@H](O)CO)c1ccncc1Nc1ccc(I)cc1F	3.95% (active)
FC(F)c1nc2ccccc2n1-c1nc(N2CCOCC2)nc(N2CCOCC2)n1	3% (active)
CCN(CC)CCNC(=O)c1c(C)[nH]c(/C=C2\C(=O)Nc3ccc(F)cc32)c1C	-77% (active)
CN1CCN(CC(=O)Nc2ccc(-c3nc4ccccc4s3)cc2)CC1	67.6% (inactive)
CCOC(=O)C1=C(C)NC(=O)NC1c1cc(=O)oc2ccc(C)cc12 (stereo not given)	102% (inactive)
CCOC(=O)c1sc(NC(=O)COc2ccc(/C=C3\Cc4ccc(Cl)cc4C3=O)cc2)nc1C	107% (inactive)
COC(=O)[C@H](C)NC(=O)[C@@H](OC)[C@@H]1Cc2cc3cc(OC4CC(OC5CC(O)C(O)C(C)O5)C(O)C(C)O4)c(C)c(O)c3c(O)c2C(=O)[C@H]1OC1CC(OC2CC(OC3CC(C)(O)C(O)C(C)O3)C(O)C(C)O2)C(O)C(C)O1 (stereo not given in full)	-23.9% (active)
O=C1OCC2=C1C(c1cccc(F)c1)c1cc3c(cc1N2CCO)OCCO3 (stereo not given)	-9.63% (active)
CCc1nc(C(N)=O)c(Nc2ccc(N3CCC(N4CCN(C)CC4)CC3)c(OC)c2)nc1NC1CCOCC1	15.2% (inactive)
COc1cnc2c(c1)C(=O)c1c-2n(CCCn2ccnc2)c(=O)c2cc(Cl)ccc12	-2.18% (active)
CCOC(=O)Sc1ncnc2nc[nH]c12	13.7% (inactive)
Clc1nc(Cl)c2ncn(C/C=C\Cn3cnc4c(Cl)nc(Cl)nc43)c2n1	-32.9% (active)
COc1cc(OC)c(/C=C/S(=O)(=O)Cc2ccc(OC)c(NCC(=O)O)c2)c(OC)c1	12.6% (inactive)
CC(C)=CCc1cc2c(cc1O)C1=C(C(=O)C3=C(NCCS3(=O)=O)C1=O)C(C=C(C)C)O2 (stereo not given)	3.7% (active)

SMILES	growth
CO[C@@H](C(=O)N1Cc2[nH]nc(NC(=O)c3ccc(N4CCN(C)CC4)cc3)c2C1)c1ccccc1	35.8% (inactive)
CNC(=O)c1cc(Oc2cccc3nc(Nc4ccc(Oc5ccccc5)cc4)ccc23)ccn1	68.6% (inactive)
Oc1ccc(C(c2ccc(O)cc2)C(Cl)(Cl)Cl)cc1	105% (inactive)
Cn1nccc1Nc1nccc(-c2ccn([C@H](CO)c3ccc(Cl)c(F)c3)c(=O)c2)n1	24.3% (inactive)
CC1(O)CCC(Nc2cc(-c3ccc(C(F)(F)F)cc3)c(C#N)c3nc4ccccc4n23)CC1 (stereo not given)	91.2% (inactive)
O=C(CNc1nc2ccccc2s1)Nc1ccc(-c2nc3ccccc3s2)cc1	115% (inactive)
COc1ccc(COc2cc3oc(=O)c4cc(C(C)O)ccc4c3cc2OC)cc1 (stereo not given)	57.6% (inactive)
CNC(=O)c1c(C)oc2cc(Oc3ncnc4cc(OC)c(OC)cc34)ccc12	98.2% (inactive)
C=CC(=O)Nc1cc(Nc2nccc(-c3cn(C)c4ccccc34)n2)c(OC)cc1N(C)CCN(C)C	-79.4% (active)
COc1cnc2c(c1)C(=O)c1c-2n(CCCNC2=NCCS2)c(=O)c2cc(Cl)ccc12	-70.3% (active)
COc1cc2c(Oc3ccc(NC(=O)C4(C(=O)Nc5ccc(F)cc5)CC4)cc3F)ccnc2cc1OCCCN1CCOCC1	-65.9% (active)
CCCC(=O)OCC1OC(n2cnc3c(=S)nc(N)[nH]c32)C(OC(=O)CCC)C1OC(=O)CCC (stereo not given)	13.9% (inactive)
Cc1cnc(NC(=O)Nc2cc(Br)c(C)cc2OC[C@@H]2CNCCO2)cn1	-84.5% (active)
COc1ccc(-c2nocc2-c2cc(OC)c(OC)c(OC)c2)cc1	3.03% (active)
Nc1c(C(=O)c2ccccc2)sc2nc(-c3cccs3)cc(-c3cccs3)c12	27% (inactive)
CN1CC[C@@H](c2c(O)cc(O)c3c(=O)cc(-c4ccccc4Cl)oc23)[C@@H]1CO	-35.4% (active)
COc1ccc(Br)cc1NC(=O)Nc1cccc2c1ccn2Cc1ccnc(N)c1	-30.2% (active)
NC1(C(=O)N[C@@H](CCO)c2ccc(Cl)cc2)CCN(c2ncnc3[nH]ccc23)CC1	46.3% (inactive)
CCC1(/C=N/NC(N)=S)NC(=O)NC1=O (stereo not given)	103% (inactive)
O=C(c1ccc(/C=C/c2n[nH]c3ccccc23)cc1)N1CCNCC1	27.8% (inactive)
